Measurements: PubChem BioAssay (NCI)
The panel holds about 83,000 compounds, 20% with a hit somewhere; the sample as a whole holds those more often.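 Single-concentration screen, 48 h exposure, 96-well plates. Endpoint: percent growth. Below 10 = active.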 Activity calls are given as the source filed them.

Assays:
Assay in all cases: NCI-60 one-dose screen, 48 h (100 = growth as untreated, 0 = no growth, -100 = all killed)
Settings in all cases: 10 µM unless noted
NCI-H23 lung = system: NCI-H23 lung
NCI-H226 lung = system: NCI-H226 lung
NCI-H322M lung = system: NCI-H322M lung
HOP-62 NSCLC = system: HOP-62 NSCLC
NCI-H460 lung = system: NCI-H460 lung
HOP-92 NSCLC = system: HOP-92 NSCLC
NCI-H522 lung = system: NCI-H522 lung
A549/ATCC NSCLC = system: A549/ATCC NSCLC
786-0 renal = system: 786-0 renal
COLO 205 colon = system: COLO 205 colon

Measured: growth

C[C@H](NC(=O)[C@@H]1CSSC[C@@H](NC(=O)c2nc3ccccc3cc2O)C(=O)NCC(=O)N1C)c1ccccc1
inactive: NCI-H23 lung 38.6% | NCI-H226 lung 60.5% | NCI-H322M lung 76.7% | HOP-62 NSCLC 66.6% | HOP-92 NSCLC 51.6% | NCI-H522 lung 24.7% | A549/ATCC NSCLC 42.9%
active: NCI-H460 lung 6.55% | 786-0 renal -37.2% | COLO 205 colon -63.7%

COc1ccc(-c2c(N)n[nH]c2-c2ccc(Cl)cc2O)cc1OC
inactive: NCI-H23 lung 83.2% | NCI-H226 lung 79.8% | NCI-H322M lung 92.4% | HOP-62 NSCLC 91.5% | NCI-H460 lung 94.5% | HOP-92 NSCLC 69.2% | NCI-H522 lung 84.3% | A549/ATCC NSCLC 92.9% | 786-0 renal 86.6% | COLO 205 colon 113%

O=C1N=c2cc3c(cc2=C/C1=C/c1sc(=S)n(CCc2ccc(O)cc2)c1O)OCCO3
inactive: NCI-H23 lung 71.2% | NCI-H226 lung 93.5% | NCI-H322M lung 95.9% | HOP-62 NSCLC 97% | NCI-H460 lung 83.8% | HOP-92 NSCLC 56.7% | NCI-H522 lung 37.3% | A549/ATCC NSCLC 99.1% | 786-0 renal 80.5% | COLO 205 colon 75.6%

N#Cc1c(N2CCNCC2)nc2sc3cc(Cl)c(Cl)cc3n2c1=N
inactive: NCI-H23 lung 96.9% | NCI-H226 lung 95.2% | NCI-H322M lung 107% | HOP-62 NSCLC 98.7% | NCI-H460 lung 97.8% | HOP-92 NSCLC 93.6% | NCI-H522 lung 67.3% | A549/ATCC NSCLC 108% | 786-0 renal 105% | COLO 205 colon 132%

COc1ccc(NC(=O)CSc2nc(C)c(C(C)=O)n2-c2ccc([N+](=O)[O-])cc2)cc1
inactive: NCI-H23 lung 88.2% | NCI-H226 lung 89% | NCI-H322M lung 92.7% | HOP-62 NSCLC 95.7% | NCI-H460 lung 103% | HOP-92 NSCLC 112% | NCI-H522 lung 88.9% | A549/ATCC NSCLC 90.6% | 786-0 renal 83.9% | COLO 205 colon 102%

CCOC(=O)/C=C/c1cc2cc(-c3csc4ccccc34)ccc2[nH]1
inactive: NCI-H23 lung 60.6% | NCI-H226 lung 103% | NCI-H322M lung 115% | HOP-62 NSCLC 76.7% | NCI-H460 lung 83.8% | HOP-92 NSCLC 99.7% | NCI-H522 lung 40% | A549/ATCC NSCLC 55.5% | 786-0 renal 82.4% | COLO 205 colon 93.4%

COc1cccc(-c2nn(-c3ccccc3)cc2-c2ccnc(NCCCNC(=O)Nc3ccc(Cl)c(Cl)c3)c2)c1
inactive: NCI-H23 lung 15.1% | NCI-H226 lung 47.9% | NCI-H322M lung 24.3% | NCI-H460 lung 18.5%
active: HOP-62 NSCLC -5.99% | HOP-92 NSCLC -11.7% | NCI-H522 lung -37% | A549/ATCC NSCLC 7.3% | 786-0 renal -38.7% | COLO 205 colon -44.7%

Cc1cc(NCc2cc(Nc3ccnc4cc(Cl)ccc34)ccc2F)nc(N2CCOCC2)n1
active: HOP-62 NSCLC -9.53% | 786-0 renal 1.21%
inactive: NCI-H23 lung 43.8% | NCI-H226 lung 61.2% | NCI-H322M lung 71.3% | NCI-H460 lung 39.8% | HOP-92 NSCLC 42.5% | NCI-H522 lung 21.8% | A549/ATCC NSCLC 59.4% | COLO 205 colon 35.5%

Nc1nc(N)c2c(n1)NC(c1ccccc1)C1CCc3ccccc3C1=N2 (stereo not given)
inactive: NCI-H23 lung 39.3% | NCI-H226 lung 53.3% | NCI-H322M lung 64.4% | HOP-62 NSCLC 70.2% | NCI-H460 lung 18.5% | HOP-92 NSCLC 72.2% | NCI-H522 lung 89.9% | A549/ATCC NSCLC 63.4% | 786-0 renal 55.1% | COLO 205 colon 27.6%

CCCCCCN(CCCCCC)c1ccc(/C=C2/SC(=O)N(c3nc(N4CCCC4)nc(N4CCCC4)n3)C2=O)c(C)c1
inactive: NCI-H23 lung 47.2% | NCI-H226 lung 92.5% | NCI-H322M lung 99% | HOP-62 NSCLC 119% | NCI-H460 lung 57.5% | NCI-H522 lung 53.2% | A549/ATCC NSCLC 54.2% | 786-0 renal 63.5% | COLO 205 colon 82.1%
active: HOP-92 NSCLC -3.12%

O=C(N/N=C/C=C/c1ccc([N+](=O)[O-])o1)c1cc2ccccc2cc1O
active: NCI-H23 lung -54.6% | NCI-H226 lung -72.3% | NCI-H322M lung -6.76% | HOP-62 NSCLC -33.9% | NCI-H460 lung -14.3% | HOP-92 NSCLC -47.5% | NCI-H522 lung -62.9% | A549/ATCC NSCLC 4.04% | 786-0 renal -18.4% | COLO 205 colon -100%

CN1CCN(CCCOc2ccc3nc(Nc4ccc(F)c(F)c4)ccc3c2)CC1
inactive: NCI-H23 lung 51.5% | NCI-H226 lung 62.9% | NCI-H322M lung 68% | HOP-62 NSCLC 22.5% | A549/ATCC NSCLC 16.1%
active: NCI-H460 lung 7.51% | HOP-92 NSCLC 5.74% | NCI-H522 lung -50.4% | 786-0 renal 2.05% | COLO 205 colon -72%

N#Cc1c(N)nc2c(C#N)c(NC(=O)c3ccccc3)nn2c1-c1ccccc1
inactive: NCI-H23 lung 87% | NCI-H226 lung 78% | NCI-H322M lung 94.7% | HOP-62 NSCLC 90.7% | NCI-H460 lung 96.8% | HOP-92 NSCLC 82.5% | NCI-H522 lung 86.5% | 786-0 renal 102% | COLO 205 colon 103%

COc1cc(C(=O)/C=C/c2c(-c3ccc(F)cc3)nc3sc(C)cn23)cc(OC)c1OC
inactive: NCI-H23 lung 28.9% | NCI-H226 lung 58.5% | NCI-H322M lung 52% | HOP-62 NSCLC 79% | NCI-H460 lung 28.7% | HOP-92 NSCLC 23.4% | NCI-H522 lung 93.4% | A549/ATCC NSCLC 45.4% | 786-0 renal 40.8% | COLO 205 colon 52%

Cc1cc(=O)oc2c1ccc1oc(C#N)c(C)c12
inactive: NCI-H23 lung 97.9% | NCI-H226 lung 107% | NCI-H322M lung 98.9% | HOP-62 NSCLC 103% | NCI-H460 lung 108% | HOP-92 NSCLC 82% | NCI-H522 lung 102% | A549/ATCC NSCLC 99.8% | 786-0 renal 84.9% | COLO 205 colon 121%

C[C@@]1(CCC#N)[C@H]2CC[C@@H]3[C@H]4[C@H](C(=O)/C=C/c5cccnc5)CC[C@]4(C#N)CC[C@@]3(C)[C@]2(C)CC[C@H]1C(=O)/C=C/c1cccnc1
inactive: NCI-H23 lung 62.8% | NCI-H226 lung 65.5% | NCI-H322M lung 97.7% | HOP-62 NSCLC 73.2% | NCI-H460 lung 75.2% | HOP-92 NSCLC 80.7% | NCI-H522 lung 37.9% | A549/ATCC NSCLC 71.9% | 786-0 renal 77.9% | COLO 205 colon 71.7%

COc1ccc2[nH]c(O)c(C(=Nc3ccc(N(C)C(=O)CN4CCN(C)CC4)cc3)c3ccccc3)c2c1
inactive: NCI-H23 lung 21.2% | NCI-H226 lung 29% | NCI-H322M lung 61.1% | HOP-62 NSCLC 23.5% | NCI-H460 lung 15.3% | HOP-92 NSCLC 12.7% | NCI-H522 lung 67.2% | A549/ATCC NSCLC 24.2% | 786-0 renal 42.4%
active: COLO 205 colon -6.6%

COc1ccc(-c2cc(-c3cc(OC)c(OC)c(OC)c3)c(C#N)c(N3CCOCC3)n2)cc1O
inactive: NCI-H226 lung 108% | NCI-H322M lung 65.5% | HOP-62 NSCLC 68.4% | NCI-H460 lung 48.1% | HOP-92 NSCLC 42.8% | NCI-H522 lung 58.4% | 786-0 renal 68.9% | COLO 205 colon 97.2%
active: NCI-H23 lung -6.35%

CC(=O)N1N=C(c2ccc(Nc3nc(Nc4ccc(F)cc4)nc(Nc4ccc(F)cc4)n3)cc2)CC1c1cccc([N+](=O)[O-])c1 (stereo not given)
inactive: NCI-H23 lung 78.9% | NCI-H226 lung 101% | NCI-H322M lung 85.6% | HOP-62 NSCLC 82% | NCI-H460 lung 102% | HOP-92 NSCLC 71.2% | NCI-H522 lung 77% | A549/ATCC NSCLC 91.1% | 786-0 renal 86.4% | COLO 205 colon 84.9%

COc1cccc(C(=O)NCCCNc2cc(-c3cn(-c4ccccc4)nc3-c3cccc(OC)c3)ccn2)c1
inactive: NCI-H23 lung 45.4% | NCI-H226 lung 54.6% | NCI-H322M lung 99.6% | HOP-62 NSCLC 66% | NCI-H460 lung 48.8% | HOP-92 NSCLC 45.3% | NCI-H522 lung 46.1% | A549/ATCC NSCLC 29.9% | 786-0 renal 36.6% | COLO 205 colon 40%

COC(=O)[C@]12CC[C@@H](C)[C@H](C)[C@@H]1C1=CC[C@@H]3[C@@]4(C)C(C=O)=C[C@@](C)(COC(=O)c5ccco5)C4=CC[C@@]3(C)[C@]1(C)CC2
active: NCI-H23 lung 8.23% | HOP-62 NSCLC 7.71% | NCI-H460 lung 2.11% | HOP-92 NSCLC -15.5% | NCI-H522 lung -6.14% | 786-0 renal -8.17% | COLO 205 colon -55.8%
inactive: NCI-H226 lung 19.1% | NCI-H322M lung 39.6%

O=c1[nH]ccc2nc(N3CCC(O)CC3)nc(Nc3ccc(N4CCOCC4)cc3)c12
inactive: NCI-H23 lung 58.2% | NCI-H226 lung 45.7% | NCI-H322M lung 83.7% | HOP-62 NSCLC 97.2% | NCI-H460 lung 36.2% | NCI-H522 lung 75.1% | A549/ATCC NSCLC 29.8% | 786-0 renal 77.2%
active: HOP-92 NSCLC 2.14% | COLO 205 colon -1.79%

COc1ccc(-c2csc(C3=C(O)CN(C(C)C)C3=N)n2)cc1OC
inactive: NCI-H23 lung 101% | NCI-H226 lung 84.4% | NCI-H322M lung 91.6% | HOP-62 NSCLC 87% | NCI-H460 lung 120% | HOP-92 NSCLC 43% | NCI-H522 lung 89.1% | 786-0 renal 89.7% | COLO 205 colon 128%

CNC(=O)c1cc(Oc2ccc3nc(Nc4ccc(Cl)c(C(F)(F)F)c4)ccc3c2)ccn1
inactive: NCI-H23 lung 72.5% | NCI-H226 lung 56.9% | NCI-H322M lung 89.2% | HOP-62 NSCLC 85.1% | NCI-H460 lung 55.8% | HOP-92 NSCLC 59.2% | NCI-H522 lung 22.7% | A549/ATCC NSCLC 48.2% | 786-0 renal 85% | COLO 205 colon 52.6%

Cn1cc(-c2csc(-c3ccccc3)n2)c2cccnc21
active: NCI-H23 lung -54.3% [100 µM] | NCI-H226 lung -11.7% [100 µM] | NCI-H322M lung -23.6% [100 µM] | HOP-62 NSCLC -74.3% [100 µM] | NCI-H460 lung -56.2% [100 µM] | HOP-92 NSCLC -53% [100 µM] | NCI-H522 lung -24.3% [100 µM] | A549/ATCC NSCLC -12.8% [100 µM] | 786-0 renal -77.4% [100 µM] | COLO 205 colon -67.2% [100 µM]

COc1cccc(-c2nc3sccn3c2-c2ccnc(NCCNS(=O)(=O)c3cccc(F)c3)c2)c1
inactive: NCI-H23 lung 33.7% | NCI-H226 lung 22.9% | NCI-H322M lung 73.2% | HOP-62 NSCLC 55.3% | NCI-H460 lung 28.8% | HOP-92 NSCLC 18.3% | NCI-H522 lung 40.9% | 786-0 renal 48.1% | COLO 205 colon 25.8%
